# Source: PubChem BioAssay (The Scripps Research Institute Molecular Screening Center)
# An excerpt weighted towards active compounds, which were near 5.7% of everything screened.
# ssDAF-12 act: activators of S. stercoralis DAF-12 nuclear receptor | HEK293 ssDAF-12/GRIP1 lit1-tk-luc reporter, luminescence; % of 3 µM dafachronic acid response | activation, % at 6.8 µM | 370,000 compounds, 1% hits;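 active = activation above the mean over all tested compounds plus 3 SD, cut at about 0.9% in these data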;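 note: 0% = DMSO-only wells and 100% = 3 µM delta7-dafachronic acid wells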
# hcDAF12 agonist: activates DAF-12 receptor from parasite H. contortus. 370,000 compounds, 1.4% hits. HEK293 hcDAF-12 lit1-tk-luc reporter, luminescence; 0% DMSO, 100% Δ7-dafachronic acid. activation, % at 6.8 µM;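 active = activation above the mean of all tested compounds plus 3 SD, cut at about 5.5% in these data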;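 note: 100% = response to 3 µM Δ7-dafachronic acid high control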
# hgDAF-12 ag: hgDAF-12 agonism, primary luciferase screen; activation, % at 6.8 µM; HEK293 GAL4-hgDAF12 UAS-luciferase reporter, agonist luminescence; normalized to butyrate control; 370,000 compounds, 1.8% hits;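 active = activation above a cutoff set at the mean of all screened compounds plus 3 SD, cut at about 10% in these data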;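 note: 0% = DMSO wells and 100% = sodium butyrate wells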
# AHR activator: activates the human aryl hydrocarbon receptor | AHR-responsive luciferase reporter cells, luminescence | activation, % at 5 µM | 320,000 compounds, 2.5% hits | AID 2796; in the data active = activation above about 47%;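 note: 0% = vehicle wells and 100% = reference agonist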
# Target sequence (P35869 whole entry, looked up): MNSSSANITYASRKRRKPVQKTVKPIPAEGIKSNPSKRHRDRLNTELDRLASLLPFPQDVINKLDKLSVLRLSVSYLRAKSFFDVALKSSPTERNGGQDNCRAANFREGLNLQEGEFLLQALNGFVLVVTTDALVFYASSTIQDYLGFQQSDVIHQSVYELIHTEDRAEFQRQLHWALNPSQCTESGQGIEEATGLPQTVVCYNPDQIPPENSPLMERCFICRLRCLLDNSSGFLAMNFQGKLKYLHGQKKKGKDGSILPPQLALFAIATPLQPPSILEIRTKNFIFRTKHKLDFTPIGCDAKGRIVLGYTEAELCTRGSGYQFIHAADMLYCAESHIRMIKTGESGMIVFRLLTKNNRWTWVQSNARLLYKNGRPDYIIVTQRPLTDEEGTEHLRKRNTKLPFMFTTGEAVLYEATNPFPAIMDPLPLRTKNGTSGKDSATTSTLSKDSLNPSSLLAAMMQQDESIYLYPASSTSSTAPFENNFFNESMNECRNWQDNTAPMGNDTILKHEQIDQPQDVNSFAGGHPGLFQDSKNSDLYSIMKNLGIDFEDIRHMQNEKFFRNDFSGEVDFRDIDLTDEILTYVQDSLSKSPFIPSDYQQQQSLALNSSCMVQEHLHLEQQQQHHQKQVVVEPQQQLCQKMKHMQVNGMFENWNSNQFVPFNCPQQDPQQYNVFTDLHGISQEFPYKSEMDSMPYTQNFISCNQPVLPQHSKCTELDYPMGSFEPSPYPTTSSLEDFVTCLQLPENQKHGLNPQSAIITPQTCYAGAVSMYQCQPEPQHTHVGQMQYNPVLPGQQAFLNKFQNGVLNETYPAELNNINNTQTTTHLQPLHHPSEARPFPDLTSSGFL
# DAX1 inh-1: DAX1 (NR0B1) inhibition, primary screen. 370,000 compounds, 1.1% hits. AID 652010. inhibition, % at 6.8 µM. HEK293T StAR-luciferase reporter, SF-1/DAX-1 repression relief;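 active = inhibition above the mean over all tested compounds plus 3 SD, cut at about 3.6% in these data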;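 note: 0% = DAX-1 cells with DMSO and 100% = cells lacking DAX-1 with DMSO; higher inhibition means more luminescence from relief of DAX-1 repression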
# DAX1 inh-2: NR0B1 (DAX1) inhibition; 340,000 compounds, 0.99% hits; P51843; inhibition, % at 6.75 µM; HEK293 Gal4-DAX1 luciferase reporter, luminescence;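 active = inhibition above the mean over all tested compounds plus 3 SD, cut at about 4.2% in these data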;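 note: 0% = DAX1-transfected cells with DMSO and 100% = empty-vector control cells with DMSO; inhibition shows as a rise in luminescence from relieved DAX1 repression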
# LXR ag: counter-screen for hcDAF-12 agonists: agonists of human LXR-beta | 3,400 tested, under 10 active | shares compounds with hcDAF12 agonist | activation, % at 6.8 µM | HEK293 Gal4-LXR tk-luc reporter, luminescence, 24 h; normalized: DMSO 0%, positive control 100% | AID 743027;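 active = mean percent activation of the reporter above a cutoff set as the average over tested compounds plus their standard deviation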
# hcDAF12 ag: hcDAF-12 agonism, confirmation assay; shares compounds with hcDAF12 agonist; activation, % at 6.8 µM; AID 743032; 3,400 compounds, 61% hits; HEK293 hcDAF-12 lit1-tk-luc reporter, luminescence; % of Δ7-dafachronic acid response;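 active = mean activation across triplicate tests above the threshold derived from the earlier primary screen, cut at about 5.5% in these data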;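 note: 0% = DMSO only wells and 100% = 3 µM Δ7-dafachronic acid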
# An asterisk follows results filed as active; nt = no result shown.
SMILES,ssDAF-12 act,hcDAF12 agonist,hgDAF-12 ag,AHR activator,DAX1 inh-1,DAX1 inh-2,LXR ag,hcDAF12 ag
C=CCNC(=S)N1N=C(c2ccco2)CC1c1ccco1 (configuration not stated),-1,0,0,nt,0,0,nt,nt
COc1ccccc1NCCC(=O)OCC(=O)NCc1ccco1,0,-2,1,0,0,1,nt,nt
Cc1ccc(-n2c(=O)c3ccc(C(=O)NCc4ccco4)cc3n(Cc3ccccc3C#N)c2=O)cc1,0,-1,2,1,0,0,nt,nt
O=C(O)c1cc(-c2c[nH]c3ccccc23)nc2ccc3ccccc3c12,0,9.1*,4,25,0,0,0,5.8*
Cc1ccc(C2NC(=O)c3ccccc3N2)c(C)c1 (configuration not stated),-1,0,3,nt,-2,-1,nt,nt
Cc1cc(N)n(-c2nc3ccccc3s2)n1,1.9*,7.8*,11*,19,3.6*,5.2*,1,9.6*
COc1cccc(NC(=O)C(Cc2ccccc2)NC(=O)C2CCC(C)CC2)c1 (configuration not stated),-1,8.6*,6,17,0,-2,0,2
CN1C(=S)SC(N(O)C(=O)Nc2ccccc2)C1(C)C (configuration not stated),-1,0,-1,10,1,1,nt,nt
O=C(Nc1ccc2c(c1)OCO2)c1noc2c1CCCCC2,0,9.0*,12*,30,4.4*,0,1,6.1*
CCOc1ccc(-c2nc(CCl)cs2)cc1,-1,9.1*,13*,10,2,3,0,3
Cc1cccc(N=C2NN=C(c3c(C)[nH]c4ccccc34)CS2)c1,-1,7.9*,2,32,-1,-1,0,3
c1ccc(SSc2ccccn2)nc1,nt,nt,nt,0,nt,0,nt,nt
Cc1c(/N=C(\[O-])Nc2ccc(Br)cc2)sn[n+]1C,1,7.0*,11*,-7,3,nt,2,7.5*
Cc1ccc(/C=N/n2c(-c3ccncc3)n[nH]c2=S)cc1,-1,-2,3,nt,0,-1,nt,nt
CCOC(=O)c1sc(NC(=O)c2ccc(C)o2)nc1C,0,8.8*,11*,9,4,1,1,8.6*
CN(C(=O)COc1cccc(Br)c1)C1CCS(=O)(=O)C1 (configuration not stated),-1,-1,-1,-1,0,0,nt,nt
CCCCC[C@@H]1C=C(C(=O)O)[C@H](c2ccc(Cl)cc2)N1S(=O)(=O)c1ccc(C)cc1,-1,-1,-1,0,2,0,nt,nt
O=C(CC(c1ccccc1)c1ccccc1)NCc1cccnc1,-1,-2,-1,-1,0,0,nt,nt
Clc1ccc(Nc2nc(-c3cccnc3)cs2)cc1,1.9*,9.3*,12*,45,2,1,1,11*
Cc1ccc(-c2nnn(CCC(=O)NC(C)(C)C)n2)cc1,-1,3,7,12,2,2,nt,nt
Cc1nccn1CC(=O)N/N=C/c1c[nH]c2ccccc12,-1,8.3*,3,3,0,2,0,-1
Cc1nc(NC(=S)Nc2ccccc2)sc1C,0,10*,10,21,1,2,0,3
Cc1ccc(NC(=O)n2ncc3c(C)cccc32)cc1F,1.1*,11*,9,0,2,3,1,9.0*
CC1CC1C(=O)Nc1nc2ccc(Cl)cc2s1 (configuration not stated),0,7.0*,9,67*,0,1,1,6.2*
COc1ccc(OCc2cc(C(=O)N3CCCC(O)C3)no2)c2ccccc12 (configuration not stated),1.2*,7.0*,11*,52*,3,3,1,9.2*
SMILES,ssDAF-12 act,hcDAF12 agonist,hgDAF-12 ag,AHR activator,DAX1 inh-1,DAX1 inh-2,LXR ag,hcDAF12 ag
CCOC(=O)C1CCCN(c2c(C(=O)c3ccccc3)cnc3ccc(OC)cc23)C1 (configuration not stated),-1,-4,-4,10,0,-2,nt,nt
Cc1cc(C)n(-c2ncnc3sc4c(c23)CCCC4)n1,0,7.4*,0,8,1,1,0,2
CCc1ccc(/C=C/C(=O)c2ccc(N3CCOCC3)cc2)cc1,-2,6.8*,3,0,0,-2,0,1
Cc1cc(NC(c2cccnc2)c2c(C)[nH]c3ccccc23)no1 (configuration not stated),0,2,0,11,1,0,nt,nt
O=C(N/N=C/c1c[nH]c2ccccc12)c1ccc(Br)cc1,1.1*,7.3*,3,24,0,-1,0,5
COc1ccc2nc(N/C(N)=N/C(=S)Nc3ccccc3)nc(C)c2c1,-1,-2,1,-5,0,-1,nt,nt
O=C(/C=C/c1ccc(F)cc1)c1ccc(N2CCOCC2)cc1,-2,0,3,-1,1,0,nt,nt
Cn1cc(-c2nnc(-c3ccccc3)o2)c2ccccc21,1.3*,7.9*,17*,49*,3,4,2,18*
O=C(Cn1c(C(F)(F)F)nc2ccccc21)c1ccc(F)cc1,0,-2,-2,-2,0,0,nt,nt
N#Cc1c(SCC(=O)Nc2nc3ccccc3s2)sc2c(O)cc(=O)[nH]c12,1,7.9*,4,25,1,-1,0,5
Cc1csc(NC(=O)c2cccnc2Cl)n1,1.1*,8.7*,5,22,0,3,1,11*
O=C(Nc1nc2ccsc2c(=O)s1)C1CCC1,-1,2,5,-2,0,nt,nt,nt
O=[N+]([O-])c1cccc(/C=N/Nc2nccnc2Cl)c1,-1,2,10,12,1,1,nt,nt
CS(=O)(=O)c1ccc(-c2sc3ccccc3c2C#CCCO)cc1,-1,-2,-2,6,-1,-1,nt,nt
O=C(COC(=O)/C=C/c1ccc(F)cc1)NC(=O)NCc1ccccc1,-1,-1,0,nt,1,0,nt,nt
COc1cc(OC)cc(-c2nc3cc(C)ccc3o2)c1,2.3*,17*,10,58*,3.8*,2,1,13*
COc1ccc(-n2ncc(N(C)n3cccc3)c(Cl)c2=O)cc1,0,6.8*,12*,12,3.9*,2,1,4
O=C(Nc1ccccc1)C1C2CCCCC21 (configuration not stated),0,-1,1,1,0,0,nt,nt
CN(C)S(=O)(=O)c1ccc(C(=O)Oc2ccccc2)cc1,-1,12*,2,2,-1,1,0,1
